From PubChem BioAssay (NCI)
Compounds without any hit were thinned out: in the full panel of roughly 83,000, 20% have a hit.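 In brief: 96-well plates, 48 h treatment, single concentration, percent growth endpoint.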 The source made the active and inactive calls. How the source made its calls: active means growth percent below 10; inactive means the rest.

Tests used:
Experiment in all cases: NCI-60 one-dose screen, 48 h (100 = growth as untreated, 0 = no growth, -100 = all killed)
Conditions in all cases: 10 µM unless noted
[1] = test system: HCT-15 colon
[2] = test system: HT29 colon
[3] = test system: SNB-75 CNS
[4] = test system: SNB-19 CNS
[5] = test system: U251 CNS
[6] = test system: PC-3 prostate
[7] = test system: SK-MEL-5 melanoma
[8] = test system: UACC-62 melanoma
[9] = test system: LOX IMVI melanoma
[10] = test system: SK-MEL-28 melanoma

Measured: growth

CCCC(=O)Oc1ccc(/C(=C(\C)c2ccc(Cl)cc2)c2ccc(OCCN(CC)CC)cc2)cc1
active: [1] -79.9% | [2] -50% | [3] -48.1% | [4] -38.1% | [5] -84.6% | [6] -15.4% | [7] -99.7% | [8] -42.2% | [9] -98% | [10] -69.8%

Nn1c(CN2CCN(c3cc4c(cc3F)c(=O)c(C(=O)O)cn4C3CC3)CC2)n[nH]c1=S
inactive: [1] 106% | [2] 97.8% | [3] 86.4% | [4] 99.6% | [5] 112% | [6] 105% | [7] 97.5% | [8] 93.9% | [9] 103% | [10] 109%

CCCCOc1nc2ccc(Cl)cc2cc1/C=C/C(=O)/C=C/c1ccc(Cl)cc1
inactive: [1] 81.9% | [2] 25.2% | [3] 86.4% | [4] 93.9% | [5] 35.3% | [6] 57.5% | [7] 49.4% | [8] 67.5% | [9] 24.1% | [10] 81.9%

COc1cc(NC(C)CCCN2C(=O)c3ccccc3C2=O)c2nc(C)ccc2c1OC (stereo not drawn)
inactive: [1] 89.8% | [2] 98.4% | [3] 82.6% | [4] 99.7% | [5] 94.2% | [6] 81.1% | [7] 88.5% | [8] 74.9% | [9] 85.7% | [10] 97.4%

CCCC(C)(C)COC(=O)c1cccc(N)c1
inactive: [1] 113% | [2] 78.5% | [3] 94.5% | [4] 106% | [5] 89.1% | [6] 78.1% | [7] 102% | [8] 96.6% | [9] 101% | [10] 117%

O=C(Nc1ccc(-n2ccc3c(NC(=O)c4ccccc4)ncnc32)cc1)Nc1ccc(Cl)c(C(F)(F)F)c1
inactive: [3] 53.5% | [8] 29.7% | [10] 34.6%
active: [1] -53.2% | [2] -85.8% | [4] 9.33% | [5] -79.6% | [6] -38.8% | [7] 8.12% | [9] 2.99%

C=CC(=O)NC(=O)Nc1ccccc1Cl
inactive: [1] 67.9% | [2] 70.2% | [3] 83.8% | [4] 72.5% | [5] 81.7% | [6] 78.2% | [7] 96.6% | [8] 93.4% | [10] 109%

FC(F)(F)c1cn(CC2CNC2)c2ncnc(Cl)c12
inactive: [1] 104% | [2] 92.2% | [3] 109% | [4] 99.9% | [5] 105% | [6] 110% | [7] 99.5% | [8] 102% | [9] 102% | [10] 104%

CC1(C)N=C(N)N=C(N)N1c1ccc(OCC(=O)Nc2ccccc2)c(Cl)c1
inactive: [1] 96.7% | [2] 17.6% | [3] 82.3% | [4] 49.4% | [5] 41% | [6] 14.8% | [7] 26.6% | [8] 18.2% | [9] 22.4% | [10] 76.3%

O=C1CCC(c2c(O)cc(O)c3c(=O)c(O)c(-c4ccc(O)c(O)c4)oc23)N1 (stereo not drawn)
inactive: [1] 102% | [2] 84% | [3] 99.2% | [4] 108% | [5] 101% | [6] 93.3% | [7] 101% | [8] 88.5% | [9] 96.9% | [10] 102%

C=C(C)[C@@H]1C/C=C(\COC(=O)[C@H](OC(C)=O)C(NC(=O)c2ccccc2)c2ccccc2)CC[C@H]2O[C@]2(C)CC/C=C(\C)CC1 (stereo partly drawn)
inactive: [1] 89% [5 µM] | [2] 62.8% [5 µM] | [3] 57.5% [5 µM] | [4] 80.2% [5 µM] | [5] 71.4% [5 µM] | [6] 32.1% [5 µM] | [7] 71.4% [5 µM] | [8] 62.3% [5 µM] | [9] 72.9% [5 µM] | [10] 77.1% [5 µM]

N#CC(C#N)=C(C#N)c1c[nH]c2ccccc12
inactive: [1] 73.3% | [2] 80.4% | [3] 79.6% | [4] 92.9% | [5] 86.3% | [6] 73.1% | [7] 92.8% | [8] 82.9% | [9] 82.3% | [10] 108%

O=C1OC(N(Cc2ccc(Cl)cc2)c2ccccc2)c2ccccc21 (stereo not drawn)
inactive: [1] 104% | [2] 87.4% | [3] 115% | [4] 96.7% | [5] 100% | [6] 98.2% | [7] 101% | [8] 93.9% | [10] 111%

Cc1ccn2cc(Cc3cc(=O)oc4c3ccc3ccccc34)c(=O)nc2c1
inactive: [1] 97.4% | [2] 87.8% | [3] 81.4% | [4] 103% | [5] 102% | [6] 104% | [7] 100% | [8] 96.6% | [9] 98.6% | [10] 100%
